Measurements published in PubChem BioAssay (EPA / NIEHS).
The source made the active and inactive calls. The calls were made as follows: active = hit-call score of the fitted dose curve at least 0.9, where 1 is the maximum; inactive = score below 0.9.

Experiment: CCTE_Shafer_MEA_dev_firing_rate_mean: CCTE's Neural Network Formation Assay for Mean Firing Rate, Shafer Lab (AID 2284031)
Experimental: CCTE_Shafer_MEA_dev assay is conducted using Axion Biosystems 48 well microelectrode array (MEA) plates and Maestro recording system. Each well of the MEA plate contains a grid of 16 microelectrodes embedded in the culture surface. Electrically active cells, such as neurons, can be cultured over the electrodes, and electrical activity in these cells can be recorded extracellularly. The spontaneous firing of neurons is captured from each electrode on a microsecond timescale providing both temporally and spatially precise data. […] The CCTE_Shafer_MEA_dev assay uses primary cultures of rat cortical neurons. Recordings are made on days post-plating 5, 7, 9 and 12. As these cultures mature over time, neural networks develop functional activity and form cohesive networks in which electrical activity can be highly coordinated. CCTE_Shafer_MEA_dev_firing_rate_mean is 1 of 19 assay components of the CCTE_Shafer_MEA_dev assay. It measures the frequency of spikes (action potential firings) as the total number of spikes divided by the length of the recording in a microelectrode array (MEA) using Axion Biosystems Maestro 768 channel amplifier with the AxIS adaptive spike detector. The firing rate is averaged across the active electrodes to report a well-mean value. To collapse across multiple recordings made on days post-plating 5, 7, 9 and 12, the trapezoidal area-under-the-curve of the component is calculated.Data from the assay component CCTE_Shafer_MEA_dev_firing_rate_mean was analyzed into 1 assay endpoint. This assay endpoint, CCTE_Shafer_MEA_dev_firing_rate_mean, was analyzed in the negative analysis fitting direction relative to DMSO as the negative control and baseline of activity. Using a type of functional reporter, gain or loss-of-signal activity can be used to understand electrical activity.
On the day prior to culture, each well was coated thoroughly with 150 uL of 0.05% polyethyleneimine (PEI, Sigma Cat P3143) in 50 mM HEPES (Sigma Cat H7523) at a pH of 8. The plate was incubated at 37C for one hour. PEI was rinsed out with 500 uL of sterile water three times. Plates were stored at 4C until the day of culture. This culture was plated at a seeding density of 1.5 x 10^5 cells/well on a 48-well MEA plate, prepared as described above. Cells were administered via a 25 uL media/laminin ([…]; Sigma Cat L2020-1MG) drop directly onto the microelectrode array, as adding the cells with the laminin results in better attachment than pre-coating with laminin. After 2 hours, an additional 475 uL of cortical media was added and the cells returned to the incubator. Exposure starts at day 0 of plating and is continued over twelve days of network development until the experiment is terminated. Cells are fed with fresh medium on DIV 5 and 9, following the recordings on those days. The entire volume of media in the well is exchanged and any vehicle or compound treatment is renewed. Complete details are found in OP-NHEERL/ISTD/SBB/TJS/2015-03-r0 (available on request, email shafer.tim@epa.gov). Measurement of the electrical activity is non-invasive, and recordings can be made from the same plate over multiple different days of the culture. In cortical neurons, this allows for the measurement of extracellular action potentials over the period during which networks form in the MEA plate.

outcome, inactive:
CC[C@H](C)C(=O)O[C@H]1C[C@@H](C)C=C2C=C[C@H](C)[C@H](CC[C@@H]3C[C@@H](O)CC(=O)O3)[C@H]21
O=P(OC(CCl)CCl)(OC(CCl)CCl)OC(CCl)CCl
Cn1c(=O)c2c(ncn2C)n(C)c1=O
CNCc1ccc(NC(=O)c2c[nH]c3c2C(=O)CCC3)cc1
Nc1nc2ncc(CNc3ccc(C(=O)N[C@@H](CCC(=O)O)C(=O)O)cc3)nc2c(=O)[nH]1
O=C1CCC(N2C(=O)c3ccccc3C2=O)C(=O)N1 (stereo not given)
CC[C@H]1OC(=O)[C@H](C)[C@@H](O[C@H]2C[C@@](C)(OC)[C@@H](O)[C@H](C)O2)[C@H](C)[C@@H](O[C@@H]2O[C@H](C)C[C@H](N(C)C)[C@H]2O)[C@](C)(O)C[C@@H](C)C(=O)[C@H](C)[C@@H](O)[C@]1(C)O
COc1ccc(-n2nc(C(F)F)cc2-c2ccc(S(C)=O)cc2)cc1 (stereo not given)
CCC(C)(C)C(=O)O[C@H]1C[C@@H](C)C=C2C=C[C@H](C)[C@H](CC[C@@H]3C[C@@H](O)CC(=O)O3)[C@H]21
NC(=O)NO
